# According to PubChem BioAssay AID504882 (Broad Institute, 2011):
# Out of some 1,200 compounds screened, about 290 (24%) were called active. About 9% were inconclusive and are not listed. How the calls were made is not given here. A selection follows. Measured potencies and affinities stand elsewhere.
# Assay: LCL viability reduction – cell-based, plate reader, cherry-picks, set 2, cytotoxicity control, dose response (AID 504882)
# Details: EBV lymphoblastoid cells (LCL) viability; series mostly up to 19.5 µM
row,Structure (SMILES),outcome
1,CC(C)(C)C(=O)Nc1nnc(SCC(=O)Nc2ccc3c(c2)OCO3)s1,inactive
2,O=C(NCCc1ccccc1)c1ccccc1Cl,inactive
3,CCc1nnc(NC(=O)c2ccc(S(=O)(=O)N3CCOCC3)cc2)s1,inactive
4,CC(C)N1CCN(c2ccc(OC[C@H]3CO[C@](Cn4cncn4)(c4ccc(Cl)cc4Cl)O3)cc2)CC1,inactive
5,COc1cccc(/C=N\NC(=O)c2ccc(C)nc2)c1,inactive
6,CCOc1cc(Br)cc(/C=N/NC(=O)c2cccnc2)c1O,inactive
7,Cc1ccnc(N/C=C(/NC(=O)c2ccccc2)C(=O)N/N=C\c2ccc(F)cc2)n1,inactive
8,Cc1ccccc1CC(=O)NCc1cccnc1,inactive
9,CC(NC(=O)CNC(=O)OCc1ccccc1)C(=O)N1CC(O)CC1C(=O)OCc1ccccc1 (stereo not given),inactive
10,O=C(CN1C(=O)C2C3C=CC(C3)C2C1=O)NCCC1=CCCCC1 (stereo not given),inactive
11,COCCn1c(C)cc(C(=O)CSc2nnc3ccccn23)c1C,inactive
12,Cc1cc(C(=O)COC(=O)c2cccc(NS(C)(=O)=O)c2)c(C)n1CC1CCCO1 (stereo not given),inactive
13,CSCCC(NC(=O)c1ccco1)C(=O)OCC(=O)Nc1ncc(Cl)c(C)c1Cl (stereo not given),inactive
14,CNC(=O)C1=NCCCc2cc(OC)c(OC)cc21,inactive
15,Nc1ccc(CCNc2ncnc3c2ncn3[C@@H]2O[C@H](CO)[C@@H](O)[C@H]2O)cc1,inactive
16,NC(=O)c1ncn([C@@H]2O[C@H](CO)[C@@H](O)[C@H]2O)n1,inactive
17,Nc1ccn(C2CCCO2)c(=O)n1 (stereo not given),inactive
18,CC1(C)CC(=O)C(CC2=C(O)CC(C)(C)CC2=O)=C(O)C1,inactive
19,CCc1cc(Cl)c(OC)c(C(=O)NC[C@@H]2CCCN2CC)c1O,inactive
20,COc1ccc(NC(=O)CCS(=O)(=O)c2ccc3c(c2)CCN3C(C)=O)cc1,inactive
21,C=CCn1c(SCc2ccc3nonc3c2)nnc1-c1cccs1,inactive
22,COc1c(S(=O)(=O)N2CCN(c3ccc(F)cc3)CC2)ccc(Cl)c1Cl,inactive

row,Structure (SMILES),outcome
1,O=C(CCCN1C(=O)/C(=C/c2ccccc2Cl)SC1=S)NNC(=O)c1ccccc1Cl,inactive
2,CN1C(=O)C(CC(=O)NC2CCCCC2)SC1=Nc1ccccc1 (stereo not given),inactive
3,CCOc1ccc(-c2nc(CSCC(=O)NCc3ccco3)c(C)o2)cc1,inactive
4,COc1ccc(/C=C\C(=O)NCc2ccc3c(c2)cc(C)n3C)cc1OC,inactive
5,COc1ccc(-c2csc3ncnc(NCCO)c23)cc1,inactive
6,CCOC(=O)Cc1csc(N/N=C\c2ccc(N(C)C)cc2)n1,inactive
7,CCCSc1nc2cc(S(=O)(=O)N3CCOCC3)ccc2n1CC,inactive
8,CCc1c(C)nc2cc(-c3ccc(OC)c(OC)c3)nn2c1NCC1CC1,inactive
9,CCN(CC(=O)NCc1ccc(F)cc1)CC(=O)Nc1cc(S(=O)(=O)N(C)C)ccc1C,inactive
10,COc1cc(NCCCCCCN)c2ncccc2c1OC,inactive
11,CN(C)/C=C/C(=O)c1ccc2noc(-c3ccccc3)c2c1,inactive
12,CCc1ccc(C(=O)COC(=O)c2cccc(N3C(=O)c4c(C)nc5ccccc5c4C3=O)c2)cc1,inactive
13,O=C(Cn1nc(C(F)(F)F)c2c1CCC2)NC1CCCCC1,inactive
14,OCc1cc(C(O)CNCCCCCCOCCCCc2ccccc2)ccc1O (stereo not given),inactive
15,Cc1cccc(NC(=O)c2cnc3ccccn3c2=O)c1,inactive
16,Cc1cccc(-n2ncc3c(N4CCOCC4)ncnc32)c1,inactive
17,CCOCCCn1c(=S)[nH]c2ncccc2c1=O,inactive
18,Cc1ccn2c(c1)nc(=S)n2C(=O)c1ccccc1,inactive
19,CCC(C)N1C(=O)CCC1C(=O)N1CCN(c2ccc(F)cc2)CC1 (stereo not given),inactive
20,CNC(=O)c1[nH]cnc1C(=O)N[C@@H](CCCCNC(=O)OC(C)(C)C)C(=O)OC(C)(C)C,inactive
21,CN(C)c1ccnc2sc(C(N)=O)c(N)c12,inactive
22,O=C(Nc1ccc(F)c(F)c1)C1CCCCC1,inactive

row,Structure (SMILES),outcome
1,O=C(C[n+]1ccccc1)N/N=C/c1ccc(O)cc1,inactive
2,Cc1cc(OCC(=O)Nc2cnn(CCCC(=O)O)c2)ccc1Cl,inactive
3,COC(=O)c1cccc2c1-c1ccccc1/C2=N/O,inactive
4,COc1ccc(S(=O)(=O)N2CCN(CC(=O)Nc3cc(OC)cc(OC)c3)CC2)cc1,inactive
5,Cc1cccc(S(=O)(=O)N2CCCc3ccccc32)c1,inactive
6,COc1ccc(S(=O)(=O)NNC(=O)C2Cc3c(ccc4ccccc34)O2)cc1 (stereo not given),inactive
7,Cc1ccc(N2CCCCn3c2nc2c3c(=O)n(CC(=O)O)c(=O)n2C)cc1,inactive
8,Cc1ccc(N(Cc2cc3ccccc3[nH]c2=O)C(=O)c2ccco2)c(C)c1,inactive
9,COc1ccc(S(=O)(=O)N2CCC(C(=O)NC3CC3)CC2)cc1OC,inactive
10,COc1ccc(-c2cnc(NCc3cc4c(cc3[N+](=O)[O-])OCO4)n2C)cc1,inactive
11,CNC1(C)[C@H]2CC[C@H](C2)C1(C)C (stereo not given in full),inactive
12,Cc1ccc(S(=O)(=O)N2CCC[C@H]2C(=O)Nc2ccccc2C)cc1,inactive
13,Cc1ccc(C(=O)CSc2nnnn2C(C)C)c(C)c1,inactive
14,CN1CCc2cccc3c2C1Cc1ccc(O)c(O)c1-3 (stereo not given),inactive
15,O=C(Nc1cc(Cl)ccc1Cl)C1Cc2ccccc2O/C1=N\O (stereo not given),inactive
16,CC(NC(=O)CCOc1ccccc1)c1ccccc1 (stereo not given),inactive
17,COc1cc2c(CCNC(C)=O)c[nH]c2cc1Cl,inactive
18,COCC(=O)N(C)c1nnc(-c2ccccn2)s1,inactive
19,CC1(C)CC(NS(=O)(=O)c2ccc(F)cc2)CC(C)(C)N1,inactive
20,COc1ccc(C(=O)C(CN2CCOCC2)c2ccccc2)cc1F (stereo not given),inactive
21,O=C(CC(c1ccc(F)cc1)c1ccco1)N1CCOCC1 (stereo not given),inactive
22,O=C(Cn1cc(CNC(=O)C2CCCCC2)nn1)Nc1cc(C(F)(F)F)ccc1Cl,inactive

row,Structure (SMILES),outcome
1,C=CC[N+](C)(C)C/C(Cl)=C(\Cl)c1ccccc1,inactive
2,O=C1CCc2cc(OCCCCc3nnnn3C3CCCCC3)ccc2N1,inactive
3,Cc1nnc(NC(=O)CSc2nnc(Cc3cccn3C)n2CCc2ccccc2)s1,inactive
4,Cc1nnc(SCc2cnc(-c3ccc(C(C)C)cc3)s2)n1C,inactive
5,COc1ccc(/C=N/N=C/c2ccc(OC)c(OC)c2)cc1OC,inactive
6,COc1cc(/C=C2/SC(=S)N(Cc3ccccc3)C2=O)ccc1OCC(=O)O,inactive
7,CCOc1ccc(S(=O)(=O)N2CCC(C(=O)NCCc3ccc(S(N)(=O)=O)cc3)CC2)cc1,inactive
8,NC(=O)c1ccccc1N/C=C/C(=O)c1cccs1,inactive
9,O=C(N/C(=C/c1ccc(Br)cc1)C(=O)N1CCOCC1)c1ccc(Br)o1,inactive
10,O=C(Nc1ncc(Br)s1)C(Cc1ccccc1)n1cccc1 (stereo not given),inactive
11,CN(C)CCC(c1ccccc1)c1ccccn1 (stereo not given),inactive
12,CCC(C)n1ncn(-c2ccc(N3CCN(c4ccc(OCC5COC(Cn6cncn6)(c6ccc(Cl)cc6Cl)O5)cc4)CC3)cc2)c1=O (stereo not given),inactive
13,Cn1cccc1/C=N/n1c(-c2ccc(Cl)cc2Cl)n[nH]c1=S,inactive
14,CC(=C/c1ccccc1)/C=N/n1c(-c2ccncc2)n[nH]c1=S,inactive
15,CCn1c(=O)c2c(cnn2C)c2ccccc21,inactive
16,OC(CCCN1CCCCC1)(c1ccccc1)c1ccccc1,inactive
17,COc1ccc(N2C(=O)C(Cl)=C(NCc3ccccc3)C2=O)cc1,inactive
18,COC(=O)[C@@]1(C)[C@H]2C(=O)N(Cc3ccccc3)C(=O)[C@H]2[C@H]2CN=C(SCc3ccc(Cl)cc3)N21,inactive
19,CC(C)Nc1nnc(SCC(=O)c2c(N)n(Cc3ccccc3)c(=O)n(C)c2=O)s1,inactive
20,CCN(C(=O)c1cc(OC)c(OC)c(OC)c1)C1CCCCC1,inactive
21,COC(=O)C1=NNC(C(=O)OC)C1c1ccccc1 (stereo not given),inactive
22,Cn1c(=O)c2c(ncn2CC(=O)Nc2cc(S(=O)(=O)N3CCCCC3)ccc2O)n(C)c1=O,inactive

row,Structure (SMILES),outcome
1,COCCN1Cc2cccc(C(=O)N3CCN(c4cc(C)ccc4C)CC3)c2C1=O,inactive
2,O=C(Nc1cc(C(F)(F)F)cc(C(F)(F)F)c1)Nc1cnn(-c2ccc([N+](=O)[O-])cc2)c1C(F)(F)F,inactive
3,CCOCCCn1cnc2c3cc(F)ccc3n(C)c2c1=O,inactive
4,CCOC(=O)CCSc1nc(N2CCOCC2)c2c(c1C#N)CC(C)(C)OC2,inactive
5,COc1ccc(-c2cn3nc4c(nc3n2)CCCC4)cc1,inactive
6,COc1cccc(C(=O)OCn2nnc3ccccc3c2=O)c1OC,inactive
7,Nc1nc(N)nc(-c2cc(Cl)ccc2Cl)n1,inactive
8,O=C(COc1ccc2ccccc2c1)NCCNC(=O)COc1ccc2ccccc2c1,inactive
9,O=c1c2cnn(-c3ccccc3)c2nc(-c2cccs2)n1-c1ccc(Br)cc1,inactive
10,CC1CC(C)CN(S(=O)(=O)c2ccc(NC(=O)CCN3C(=O)C4CC=CCC4C3=O)cc2)C1 (stereo not given),inactive
11,COc1ccc(S(=O)(=O)NCC(c2cccnc2)N2CCN(c3ccc(F)cc3)CC2)cc1C (stereo not given),inactive
12,Cc1nc2ncccn2c1-c1csc(Nc2ccccc2)n1,inactive
13,CC(=O)c1sc(NC(=O)C2COc3ccccc3O2)nc1C (stereo not given),inactive
14,O=C(COC(=O)c1cc2ccccc2cc1O)NCc1ccccc1,inactive
15,CCNc1nc(CN2CCOCC2)nc2sc3c(c12)CCC3,inactive
16,O=c1c(O)c(-c2ccc(O)c(O)c2)oc2cc(O)cc(O)c12,inactive
17,O=C(O)[C@@H]1[C@H]2C[C@H]3c4[nH]c5ccccc5c4CCN3C[C@@H]2CC[C@@H]1O,inactive
18,CC1=NN(C(N)=S)C(=O)C1N=Nc1cccc(C(=O)O)c1 (stereo not given),inactive
19,Cc1ccc(C(=O)Nc2ccc3c(c2)OCCO3)c(Cl)c1,inactive
20,Cc1ccc(C)c(S(=O)(=O)N2CCN(C(=O)c3ccc(C)s3)CC2)c1,inactive
21,N#Cc1c(Nc2ccccc2)sc(C(=O)c2ccc(F)cc2)c1N,inactive
22,CNC(=S)Nc1ccc2nc(C)c(C)nc2c1,inactive
